Assay outcomes deposited in PubChem BioAssay by several laboratories.
phage Ecoli inh – growth loss of phage-infected E. coli, primary screen, RecBCD inhibitor project, absorbance, with phage, HTS; inhibition, % at 11.9 µM; actives 0.26% (n = 360,000); in the data active means inhibition above about 11%
AddAB inh – growth inhibition of E. coli expressing H. pylori AddAB, primary screen, AddAB inhibitor project, absorbance | inhibition, % at 11.9 µM | actives 0.29% (n = 330,000) | AID 435030, 2010; in the data active means inhibition above about 12%
E coli growth-1 – E. coli growth inhibition, primary screen, OD600. actives 0.21% (n = 330,000). Escherichia coli growth, 23 h; stronger effect = lower value. OD600 absorbance (test concentration not listed);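 active means OD600 absorbance below the run mean of sample wells minus 3.6 SD, in any replicate, cut at about 0.56 in these data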
Tat transport – E. coli Tat export inhibitors, primary screen, MC4100, TorA-mCherry reporter, fluorescence, single point; inhibition, % at 10 µM; actives 0.036% (n = 340,000); AID 488895, 2010;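 active means mean replicate inhibition at least 50% and at least half of replicates individually reaching 50%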;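 further: exported cargo escapes ClpAP degradation while cytoplasmic cargo is degraded and loses fluorescence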
E coli growth-2 – E. coli V3065 growth inhibition, primary screen, counter-screen for AddAB inhibitor project, absorbance, OD600 | 18 h | inhibition, % at 11.9 µM | actives 0.27% (n = 330,000) | AID 449728, 2010;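 active means inhibition above the campaign's mean inhibition across all tested compounds plus 3 SD, cut at about 9.9% in these data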;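 further: uninfected addAB+ strain grown without phage in ampicillin broth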
A number is an active result; – = inactive; · = no result given. Shown are actives, neighbours in structure and some others; about 0.51% of the full set was active somewhere.

SMILES	phage Ecoli inh	AddAB inh	E coli growth-1	Tat transport	E coli growth-2
COC(=O)[C@]1(CC(C)C)NC(c2ccc(-c3ccc(Cl)c(Cl)c3)cc2)C2C(=O)N(C)C(=O)C21 (stereo not given in full)	·	·	–	·	·
C[C@@H](CN1CCC[C@H]1CN1C(N)=NC[C@@H]1Cc1ccccc1)N1C[C@@H](Cc2ccccc2)N(CCc2ccc(Cl)c(Cl)c2)C1=N	·	–	·	66	–
c1ccc(-c2nnc(-c3ccccn3)nn2)nc1	–	–	–	–	–
Cc1cc2ccccn2c1C(=O)c1cccc([N+](=O)[O-])c1	–	–	–	–	–
CCN1CSC(=S)N(Cc2ccc(OC)cc2)C1	–	–	0.5	–	–
C[C@H]1COc2c(C3(N)CC3)c(F)cc3c(=O)c(C(=O)O)cn1c23	·	100	·	·	102
COC(=O)c1ccc(NC(=O)Nc2ccc(F)cc2)cc1	–	–	0.51	–	–
Cc1cc(C)cc(N=C2NC(=O)/C(=C/c3cccs3)S2)c1	–	–	–	–	–
COc1ccc(NC(=O)N(C)CC2Oc3ccc(NC(=O)CCN4CCOCC4)cc3C(=O)N(C(C)CO)CC2C)cc1 (stereo not given)	·	·	–	·	·
S=C(NCc1ccccc1)Nc1ccc(Cl)cc1	–	–	–	–	–
COc1ccc2[nH]c(C)c(CCN3C(=O)OC(C)(C)C3(C)O)c2c1 (stereo not given)	–	–	0.63	–	–
CN(C)CCCNC(=O)C=Cc1ccc2c(c1)OCO2	·	·	–	·	·
COc1ccc(-n2c(Cc3cccn3C)nnc2SCC(=O)Nc2ccc(C(C)=O)cc2)cc1	–	–	–	56	–
CCC[C@@H](CN1CCC[C@H]1CN1C(N)=NC[C@H]1CC(C)C)N1C[C@@H](Cc2ccccc2)N(CCCC2CCCC2)C1=N	–	–	0.27	–	–
Fc1cccc(/C=N/Nc2nncc3ccccc23)c1	–	–	·	–	–
CCN(CC)c1ccc(/C=C/c2ccc3ccc(OC)cc3[n+]2CC)cc1	–	–	0.5	–	12
CCCCCCCC[n+]1cccc2c3ccccc3ccc21	–	–	0.48	–	–
COCCn1c(SCC(=O)NCc2ccc3c(c2)OCO3)nnc1C(C)C	–	–	–	–	–
FC(F)(F)c1cccc(CNC(=S)Nc2ccccc2)c1	–	–	–	–	–
C[n+]1c2n(c3ccccc31)N=C(c1ccccc1)CS2	–	–	–	–	–
CCc1nc(NC(C(=O)O)C(C)CC)c2oc3ccccc3c2n1 (stereo not given)	·	·	–	·	·
COc1ccc(/C=C/C(O)=C(\C#N)c2nnc(N3CCOCC3)n2-c2ccccc2)cc1OC	–	–	0.43	–	–
O=C(NNC(=O)c1cc(F)c(F)cc1Cl)c1ccc(NS(=O)(=O)c2cccs2)cc1	–	–	–	–	–
COc1ccc(C(=O)NN=C(C)c2cccc(NC(=O)c3ccncc3)c2)cc1OC	·	·	–	·	·
Cc1noc(C=CN(C)C)c1S(=O)(=O)N1CCCC(C(=O)Nc2ccc3c(c2)OCO3)C1 (stereo not given)	·	·	–	·	·
SMILES	phage Ecoli inh	AddAB inh	E coli growth-1	Tat transport	E coli growth-2
O=C(Nc1ccc(Cl)c(Cl)c1)Nc1ccccc1O	–	–	0.46	–	–
FC(F)(F)c1cc(CCN2CCNCC2CC2CCCCC2)cc(C(F)(F)F)c1 (stereo not given)	·	·	0.46	·	·
COc1ccc(OC)c(NC(=O)Nc2cccc3ccccc23)c1	–	–	–	–	16
CC1=NNC(=O)C1CCC(=O)NN=Cc1ccc(Cl)cc1Cl (stereo not given)	·	·	–	·	·
O=[N+]([O-])c1ccc(C=NNC(=S)Nc2ccccc2F)o1	·	·	–	·	·
Cc1ccc2[nH]c3c(NCc4ccccc4)ncnc3c2c1	–	·	0.464	·	·
CCc1ccc2[nH]c3nc(N/N=C/c4ccc(O)cc4O)nnc3c2c1	–	–	·	–	11
N=C(N)SCc1cn(-c2ccccc2)nc1-c1ccc(Br)cc1	–	·	0.069	–	·
O=C(NNC(=O)c1ccco1)c1ccccc1	–	–	–	–	–
Nc1nonc1C(=O)NN=Cc1cccc([N+](=O)[O-])c1	·	·	–	·	·
COCCCNC(=O)CSc1ccsc1[N+](=O)[O-]	–	–	–	–	11.2
O=C(C1=C[C@H](c2ccccc2)C[C@H](OCc2ccc(CO)cc2)O1)N1CCOCC1	–	–	0.65	–	–
CN(C)c1ccc(/C=N\NC(=S)SCN2C(=O)C3CCC(C)(C2=O)C3(C)C)cc1 (stereo not given)	–	–	·	–	15
O=C(NN=C/C=C\c1ccco1)c1ccccn1	·	·	–	·	·
CCN(CC)C(=O)CSC1=NC(=Cc2ccco2)C(=O)N1c1ccc(OC)c(Cl)c1	·	·	–	·	·
COc1ccc(S(=O)(=O)NN=Cc2ccc([N+](=O)[O-])o2)c(OC)c1	·	·	0.51	·	·
Cc1cccc2c1Sc1ccc(Cl)cc1CC2N1CCNCC1 (stereo not given)	·	–	0.394	·	–
COc1ccccc1NC(=O)CC1SC(=NN=C2CCCc3ccccc32)NC1=O (stereo not given)	·	·	–	·	·
O=[N+]([O-])c1cccc2nc3ccccc3c(NCCCn3ccnc3[N+](=O)[O-])c12	16	·	·	–	·
COc1ccc(NC(=O)CSc2nnc3ccc(-c4ccccn4)nn23)cc1	–	–	–	–	–
O=C(NCc1ccc(Cl)cc1)C1CCN(S(=O)(=O)c2cccc3nonc23)CC1	–	–	0.53	–	–
COc1ccc2c(c1)OCC1C2N2C(=O)CN(Cc3ccc(F)cc3)C(=O)[C@@]2(C)C1c1ccccc1 (stereo not given in full)	·	·	–	·	·
COc1cccc(NC(=O)CN(C)C(=O)CC2CCCCC2)c1	–	·	–	–	·
O=C(CNC(=O)c1ccccc1)NN=Cc1ccc([N+](=O)[O-])o1	·	·	–	·	·
S=C(NCc1cccnc1)Nc1ccc(Cl)c(Cl)c1	–	–	–	–	11
SMILES	phage Ecoli inh	AddAB inh	E coli growth-1	Tat transport	E coli growth-2
S=C(NCc1ccc(Cl)cc1)Nc1ccncc1	–	–	0.52	–	–
CCOc1cccc(/C=N/Nc2ccc(S(=O)(=O)N(CC)CC)cn2)c1O	13	–	·	–	12
O=C(NN=Cc1ccco1)C(=O)Nc1cccc(C(F)(F)F)c1	–	·	·	·	·
CCN(c1cccc(C)c1)S(=O)(=O)c1cccc2nsnc12	–	–	–	–	–
C=C1CCN(C(C(=O)OCc2cccc(C)c2)C(C)C)S(=O)(=O)c2ccccc21 (stereo not given)	·	·	–	·	·
C#CCOCCOCCOCCNc1nc(N2CCN(C(=O)Cn3cc(CCCN=C(N)N)nn3)CC2)nc(N2CCN(C(=O)C(C)n3cc(CCCN=C(N)N)nn3)CC2)n1 (stereo not given)	·	·	–	·	·
C=CCc1cccc(C=NNC(=O)CCC(=O)Nc2ccc(C)cc2)c1O	·	·	–	·	·
COc1ccc(-n2c(C)cc(C=NNc3nc(N4CCOCC4)nc(N4CCOCC4)n3)c2C)cc1	·	·	–	·	·
Cc1cc(C)n(-c2nnc(C)n2N=Cc2ccc(O)cc2)n1	·	·	–	·	·
CC(=CC(=O)OCCCCCCCCC(=O)O)CC1OCC(CC2OC2C(C)C(C)O)C(O)C1O (stereo not given)	·	·	0.125	·	·
Cc1ccsc1C(=O)Nc1nnc(-c2ccco2)o1	–	–	0.41	–	–
O=C(NN=Cc1c[nH]c2ccccc12)c1ccccc1O	·	·	–	·	·
